Reference: PubChem BioAssay (Tox21)
“And” between values parts separate entries of the source, which are not always exact repeats. Identical values can stand only once. Records with an inconclusive call do not appear. Where a call stands in place of a potency, no number is given. The source made the active and inactive calls. The call rests on the fitted dose curve; in most records, active means well fitted cell-killing curve with a large enough effect in the repeat runs; inconclusive means weak or mixed curves, or effect the other way; inactive means no such curve, though single readings can be large or run the other way.

Test: qHTS assay to identify small molecule agonists of the vitamin D receptor (VDR) signaling pathway - cell viability counter screen (AID 743224); further: nearly all actives have a fitted effect of over 50% in size
Details: VDR-bla HEK293T viability, CellTiter-Glo luminescence, 16 h; series mostly up to 62.6 µM
Source text: U.S. Tox21 Program National Center for Advancing Translational Sciences [NCATS] NIH Chemical Genomics Center [NCGC] U.S. Environmental Protection Agency [EPA] National Institutes of Environmental Health Sciences [NIEHS] National Toxicology Program [NTP] U.S. Food and Drug Administration [FDA] Tox21 Assay Overview: The vitamin D receptor (VDR), a member of nuclear hormone receptor superfamily, plays a critical role in calcium homeostasis and bone metabolism. It is also involved in cell differentiation and growth, and thrombogenicity. […] The cytotoxicity of the Tox21 compound library against the VDR-bla cell line was tested in parallel by measuring the cell viability using CellTiter-Glo assay (Promega, Madison, WI) in the same wells.
Tox21 Assay Protocol Summary: VDR-bla cells were dispensed at 2,000 cells/6 uL/well into black wall/clear-bottom 1536-well plates using a Multidrop Combi (Thermo Fisher Scientific, Waltham, MA) dispenser. After the assay plates were incubated at a 37C and 5% CO2 for 4 h, 23 nL of compounds dissolved in DMSO, positive controls or DMSO only was transferred to the assay plate by a Pintool station (Kalypsys, San Diego, CA). The plates were incubated at 37C and 5% CO2 for 16 h. After 1 uL of LiveBLAzerTM B/G FRET substrate was added using a Bioraptr Flying Reagent Dispenser (FRD) workstation (Beckman Coulter, Indianapolis, IN, USA), the plates were incubated at room temperature for 2 h, and fluorescence intensity was measured by an Envision plate reader (PerkinElmer, Shelton, CT). For cell viability readout that measures cytotoxicity, 3 ul/well of CellTiter-Glo reagent was added into the assay plates using a FRD. After 30 min incubation at room temperature, the luminescence intensity in the plates was measured using a ViewLux (PerkinElmer) plate reader.
Potency means the concentration at half of the fitted maximal effect.

SMILES	Potency
Cc1c2ccccc2c(C)c2c1ccc1ccccc12	43.2 µM (active) and 27.5 µM (active)
CCCCCCC1CCCC(=O)O1 (stereo not given)	inactive
CC[N+](CC)(CC)CCOC(=O)C(C1CCCC1)C1CCCC1	inactive
ClCCl	inactive
OC1CCCc2ccccc21 (stereo not given)	inactive
C=C(C)C(=O)OCCCCCCCCCC	44 µM (active)
C/C=C/C=C/COC(=O)C(C)C	inactive
c1ccc(SSc2ccccc2)cc1	inactive
OC1CCC(C2CCCCC2)CC1 (stereo not given)	inactive
CCCCCCCCCCCCOCCOCCOCCOCCOCCOCCOCCOCCOCCO	29.8 µM (active)
NC(=S)NC(N)=S	inactive
c1cnccn1	inactive
C[C@H]1NCc2cc(-c3ccc4c(=O)c(C(=O)O)cn(C5CC5)c4c3OC(F)F)ccc21	inactive
CCOC(=O)NNc1ccc(N(CC)CC(C)O)nn1 (stereo not given)	inactive
COC(C)=O	inactive
Cc1cc(C(C)(C)C)c(O)c(C)c1Cn1c(=O)n(Cc2c(C)cc(C(C)(C)C)c(O)c2C)c(=O)n(Cc2c(C)cc(C(C)(C)C)c(O)c2C)c1=O	inactive
O=C1NC(=O)[C@@H]2CC=CC[C@H]12	inactive
COc1ccc(NC(=O)CC(C)=O)cc1	inactive
CC(C)CCOC(=O)/C=C/c1ccccc1	inactive
CCN1C(=O)c2ccccc2C1Nc1ccc(OCCN2CCCCC2)cc1 (stereo not given)	inactive

SMILES	Potency
CCCc1ccc(OCC(=O)N2CCN(C(=O)COc3ccc(CCC)cc3OC)CC2)c(OC)c1	inactive
Clc1sc(Cl)c(Cl)c1Cl	inactive
C#C[C@]1(O)CC[C@H]2[C@@H]3[C@H](C)CC4=C(CCC(=O)C4)[C@H]3CC[C@@]21C	inactive
O=C(O)c1cc(=O)c2ccccc2o1	inactive
COc1cc(/C=C/c2ccccc2)oc(=O)c1	inactive
Cc1c(C)c2c(c(C)c1O)CC[C@@](C)(CCC[C@H](C)CCC[C@H](C)CCCC(C)C)O2	inactive
CC1(C)CCC[C@]2(C)[C@H]3CCO[C@]3(C)CC[C@@H]12	inactive
COC(=O)c1ccccc1OC	inactive
O=S(=O)(O)c1ccccc1/C=C/c1ccc(-c2ccc(/C=C/c3ccccc3S(=O)(=O)O)cc2)cc1	inactive
Cc1cccc2cccnc12	inactive
CN(C)CCN1CCN(c2cccc(Cl)c2)C1=O	inactive
OCC(F)(F)F	inactive
Cc1cc(=O)oc2cc(O)cc(O)c12	inactive
FC(F)(F)c1cccc(Cl)c1	inactive
CCCCCCCCCCCCCC[N+](C)(C)C	26.6 µM (active) and 19.5 µM (active)
CC(N=C(NC#N)Nc1ccncc1)C(C)(C)C (stereo not given)	inactive
C=CCCC(=O)/C=C/C1C(C)=CCCC1(C)C (stereo not given)	inactive
C[C@@H](O)[C@H](N)C(=O)O	inactive
O=C1CCCCCCCCCCCCCCCO1	inactive
O=S(=O)(O)c1ccc(N=Nc2c(O)ccc3ccccc23)cc1	inactive
